Results published in PubChem BioAssay (Tox21).
Values without a mark were called inactive. Records with an inconclusive call do not appear. Where a call stands in place of a potency, no number is given. The source made the active and inactive calls. Unless noted, calls follow the shape of the dose curve; as a rule, active = well fitted curve in the direction sought with a large enough effect in the repeat runs; inconclusive = weak or mixed curves; inactive = no such curve, though single readings can be large; an effect the other way counts as inactive or inconclusive.

Tests used:
[1] = qHTS assay to identify small molecule antagonists of the estrogen related receptor (ERR) signaling pathway from Tox21 library - cell viability counter screen (AID 1224834); also: nearly all actives have a fitted effect of over 30% in size; also: potency is read from the fitted curve at half-maximal effect
In short: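 Compounds in DMSO were pinned onto ERR cells that had been incubated for 6 h, and the plates were held at 37 C for 17.5 h. CellTiter-Fluor reagent was then added and fluorescence was measured after 30 min.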

[2] = molecular target: Luciferin 4-monooxygenase (Photinus pyralis) (UniProt P08659); assay: qHTS assay to identify small molecule inhibitors of firefly luciferase (AID 1224835); also: nearly all actives have a fitted effect of over 25% in size
Sequence of Luciferin 4-monooxygenase (Photinus pyralis) (P08659 whole entry, looked up): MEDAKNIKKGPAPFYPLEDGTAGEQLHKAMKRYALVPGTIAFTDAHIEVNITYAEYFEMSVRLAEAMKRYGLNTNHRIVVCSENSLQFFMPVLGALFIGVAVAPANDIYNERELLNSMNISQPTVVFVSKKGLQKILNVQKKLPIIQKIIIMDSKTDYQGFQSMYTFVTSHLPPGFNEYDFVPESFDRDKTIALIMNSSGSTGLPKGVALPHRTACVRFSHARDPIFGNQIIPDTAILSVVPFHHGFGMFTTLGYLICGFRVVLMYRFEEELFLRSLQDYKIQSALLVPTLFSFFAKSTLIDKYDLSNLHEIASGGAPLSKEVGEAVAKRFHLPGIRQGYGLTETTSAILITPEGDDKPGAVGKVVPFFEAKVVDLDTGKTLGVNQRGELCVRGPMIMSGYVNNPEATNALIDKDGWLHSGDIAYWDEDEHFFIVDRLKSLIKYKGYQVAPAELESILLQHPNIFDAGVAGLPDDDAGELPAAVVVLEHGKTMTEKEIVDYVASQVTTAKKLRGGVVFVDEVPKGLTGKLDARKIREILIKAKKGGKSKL
In short: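 Biochemical qHTS: compounds run as interplate titrations against purified firefly enzyme, with D-luciferin and ATP each at its KM concentration. Light output recorded by CCD imaging.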

[3] = qHTS assay to identify small molecule agonists of the constitutive androstane receptor (CAR) signaling pathway - cell viability counter screen (AID 1224836); also: nearly all actives have a fitted effect of over 45% in size
In short: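 Double-stable HepG2 hepatoma cells (hCAR plus CYP2B6-2.2kb) are treated for 23 h at 37 C with test compounds in 15-point concentration series. PK11195 at 0.75 uM final is co-added. Cell viability is quantified by CellTiter-Fluor.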

[4] = qHTS assay to identify small molecule antagonists of the estrogen related receptor signaling pathway with the pleiotropic PPARgamma coactivator (PGC) from Tox21 10K library - cell viability counter screen (AID 1224840; active = well fitted cell-killing curve with a large enough effect in the repeat runs, not every such curve was filed as active; also: nearly all actives have a fitted effect of over 40% in size)
In short: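 Cell viability is measured by CellTiter-Fluor fluorescence in PGC/ERR cells that receive compounds after a 6-hour attachment period and are then incubated 17.5 hours at 37 C.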

[5] = molecular target: Thyrotropin receptor (Homo sapiens) (UniProt P16473); assay: qHTS assay to identify small molecule agonists of the thyroid stimulating hormone receptor (TSHR) signaling pathway (AID 1224843; calls by dose curve; also: nearly all actives have a fitted effect of over 45% in size)
Sequence of Thyrotropin receptor (Homo sapiens) (P16473 whole entry, looked up): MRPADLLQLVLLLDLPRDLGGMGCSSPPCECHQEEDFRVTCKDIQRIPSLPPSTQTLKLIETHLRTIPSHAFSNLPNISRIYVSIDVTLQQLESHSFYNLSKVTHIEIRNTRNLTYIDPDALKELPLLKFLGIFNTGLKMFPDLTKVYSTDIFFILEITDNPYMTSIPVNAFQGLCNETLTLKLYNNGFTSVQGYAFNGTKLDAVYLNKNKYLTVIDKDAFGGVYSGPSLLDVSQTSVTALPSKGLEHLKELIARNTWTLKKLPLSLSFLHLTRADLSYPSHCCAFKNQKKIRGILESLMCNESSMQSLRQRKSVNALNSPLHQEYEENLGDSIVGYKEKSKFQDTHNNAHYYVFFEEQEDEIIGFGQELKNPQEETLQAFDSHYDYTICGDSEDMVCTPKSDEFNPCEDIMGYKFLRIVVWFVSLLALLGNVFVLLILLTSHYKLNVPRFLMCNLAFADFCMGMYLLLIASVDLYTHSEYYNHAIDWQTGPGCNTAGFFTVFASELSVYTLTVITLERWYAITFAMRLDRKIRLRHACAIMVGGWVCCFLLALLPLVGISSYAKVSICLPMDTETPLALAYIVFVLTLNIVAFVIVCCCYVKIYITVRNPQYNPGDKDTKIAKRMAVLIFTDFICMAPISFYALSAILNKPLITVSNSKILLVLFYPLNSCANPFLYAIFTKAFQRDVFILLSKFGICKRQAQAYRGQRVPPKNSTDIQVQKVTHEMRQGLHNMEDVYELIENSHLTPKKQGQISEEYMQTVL
In short: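 Agonist-mode screen: TSHR HEK293 cells received test chemicals for half an hour at room temperature, then HTRF cAMP detection reagents for one hour prior to fluorescence measurement. Each chemical ran as a 15-concentration series, triplicated.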

[6] = qHTS assay to identify small molecule agonists of the hypoxia (HIF-1) signaling pathway - cell viability counter screen (AID 1224844; calls by dose curve; also: nearly all actives have a fitted effect of over 50% in size)
In short: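 Viability counter screen: HRE-bla ME-180 cells plated 5 hrs before compound addition, treated 17 hrs at 37C and 5% CO2, then CellTiter-Glo added after the FRET reporter read; luminescence after 30 min.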

[7] = qHTS assay to identify small molecule agonists of H2AX (AID 1224845; active = well fitted activation curve with a large enough effect in the signal ratio in the repeat runs, not every such curve was filed as active; the % refers to the signal ratio)
In short: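 Wild-type CHO-K1 cells, plated overnight, exposed 3hr at 37C to 15 concentrations (0.76% DMSO final). Lysed, then HTRF anti-pH2AX (S139) cryptate and anti-H2AX-d2 antibodies, 24 hr room temperature; 665/620 nm emission read.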

[8] = qHTS assay to identify small molecule agonists of the hypoxia (HIF-1) signaling pathway (AID 1224846; active = well fitted activation curve with a large enough effect in the signal ratio in the repeat runs, not every such curve was filed as active; the % refers to the signal ratio; also: potency is read from the fitted curve at half-maximal effect)
In short: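 Agonist mode reporter screen. ME-180 cells stably expressing bla under HRE control received test compounds in DMSO for 17 hrs (37C, 5% CO2), and beta-lactamase activity was then detected with the CCF4-AM FRET substrate.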

[9] = qHTS assay to identify small molecule agonists of H2AX - cell viability counter screen (AID 1224847; calls by dose curve; also: top concentration of the series differs between compounds; nearly all actives have a fitted effect of over 30% in size)
In short: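 For this counter screen, overnight-attached CHO-K1 cells received test compounds (15 concentrations, 0.76% DMSO final); 3 hr later at 37C, CellTiter-Glo reagent was added and luminescence recorded after 30 min at room temperature.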

[10] = qHTS RealTime-Glo MT Cell Viability Assay in HepG2 cells - 24 hour (AID 1224867); also: nearly all actives have a fitted effect of over 50% in size
In short: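 qHTS, HepG2, 600 cells/well, RealTime-Glo (NanoLuc + prosubstrate) added with cells; 5 h preincubation; DMSO compound addition; 37 C; luminescence at 0/8/16/24/32/40 h.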

[11] = qHTS RealTime-Glo MT Cell Viability Assay in HEK293 cells - 32 hour (AID 1224868); also: nearly all actives have a fitted effect of over 50% in size; also: potency is read from the fitted curve at half-maximal effect
In short: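 Assay medium contained NanoLuc luciferase plus cell-permeant prosubstrate, added with HEK293 cells at 600 cells/well. After 5 h at 37 C/5% CO2 compounds were added; plates stayed at 37 C for 40 h with serial luminescence reads.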

[12] = A CellTox Green Cytotoxicity Assay to monitor cytotoxicity in HEK293 cells - 0 hour (AID 1224869); also: nearly all actives have a fitted effect of over 50% in size
In short: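 Dead-cell fluorescence measured kinetically: asymmetric cyanine dye, HEK293, 600 cells/well, 5 h settle, 23 nL cpd/DMSO, 37 C, reads 0–40 h every 8 h.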

[13] = qHTS RealTime-Glo MT Cell Viability Assay in HepG2 cells - 40 hour (AID 1224870); also: nearly all actives have a fitted effect of over 50% in size
In short: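 HepG2 cells (600/well) mixed with RealTime-Glo MT reagent, settled 5 h at 37 C/5% CO2 before compound addition. Nonlytic NanoLuc luminescence from viable-cell prosubstrate reduction read repeatedly during 40 h treatment at 37 C.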

[14] = qHTS assay to identify small molecule antagonists of the constitutive androstane receptor (CAR) signaling pathway - cell viability counter screen (AID 1224837); also: nearly all actives have a fitted effect of over 45% in size
In short: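 Cells are seeded, rested 4 hr at 37 C/5% CO2, dosed with compound (15-point series) and 50 nM CITCO, incubated a further 23 hr, and then CellTiter-Fluor reagent is added before fluorescence is read. The line is HepG2 with stable hCAR and CYP2B6-2.2kb.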

[15] = molecular target: Nuclear receptor subfamily 1 group I member 3 (Homo sapiens) (UniProt Q14994); assay: qHTS assay to identify small molecule antagonists of the constitutive androstane receptor (CAR) signaling pathway (AID 1224838);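 also: HepG2 cells stably expressing hCAR with CYP2B6 luciferase reporter stimulated by CITCO; nearly all actives have a fitted effect of over 40% in size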; also: potency is read from the fitted curve at half-maximal effect
Sequence of Nuclear receptor subfamily 1 group I member 3 (Homo sapiens) (Q14994 whole entry, looked up): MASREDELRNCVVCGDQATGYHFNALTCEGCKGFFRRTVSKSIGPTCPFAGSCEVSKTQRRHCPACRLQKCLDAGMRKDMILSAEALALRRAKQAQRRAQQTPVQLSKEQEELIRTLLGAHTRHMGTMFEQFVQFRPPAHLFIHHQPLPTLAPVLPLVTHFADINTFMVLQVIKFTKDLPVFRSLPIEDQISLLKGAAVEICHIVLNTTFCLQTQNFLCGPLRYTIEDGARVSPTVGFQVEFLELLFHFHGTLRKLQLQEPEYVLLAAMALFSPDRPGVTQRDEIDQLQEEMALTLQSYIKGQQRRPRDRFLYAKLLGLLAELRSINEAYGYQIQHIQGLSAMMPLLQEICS
In short: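 Luminescence from a CYP2B6-2.2kb promoter reporter in hCAR-expressing HepG2 cells reflects CAR signaling. Cells received compounds at 15 concentrations and 50 nM CITCO (final), then incubated 24 h at 37 C/5% CO2.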

[16] = molecular target: Nuclear receptor subfamily 1 group I member 3 (Homo sapiens) (UniProt Q14994); assay: qHTS assay to identify small molecule agonists of the constitutive androstane receptor (CAR) signaling pathway (AID 1224839);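 also: HepG2 cells stably carrying human CAR and a CYP2B6 luciferase reporter; nearly all actives have a fitted effect of over 15% in size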
In short: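 Readout: firefly luciferase luminescence via ONE-Glo. System: HepG2 double-stable for hCAR and CYP2B6-2.2kb. Conditions: 15-point compound titration, PK11195 at 0.75 uM final, 24 h incubation.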

[17] = qHTS assay to identify small molecule antagonists of the estrogen related receptor signaling pathway with the pleiotropic PPARgamma coactivator (PGC) from Tox21 10K library (AID 1224841; call rule not given here; also: potency is read from the fitted curve at half-maximal effect)
In short: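 Cells stably carrying the PGC/ERR reporter, seeded at 2,000 per well, received pin-transferred compounds 6 h post-plating. Exposure lasted 18 h at 37 C. Signal: One-Glo luminescence.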

[18] = qHTS assay to identify small molecule agonists of the estrogen related receptor signaling pathway with the pleiotropic PPARgamma coactivator (PGC) from Tox21 10K library (AID 1224842); also: nearly all actives have a fitted effect of over 15% in size
In short: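 PGC/ERR reporter cell line, 2,000 cells per well, incubated 6 h at 37 C before 23 nL compound in DMSO was added. After 18 h at 37 C, One-Glo luminescence read following 30 min at room temperature.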

[19] = qHTS assay to identify small molecule antagonists of the estrogen related receptor (ERR) signaling pathway from Tox21 library (AID 1224848); also: nearly all actives have a fitted effect of over 50% in size; also: potency is read from the fitted curve at half-maximal effect
In short: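 Quantitative high-throughput format: ERR reporter cells (2,000/well) pre-incubated 6 h, treated 18 h at 37 C with compounds in DMSO alongside positive and negative controls, then read by ONE-Glo luminescence.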

[20] = qHTS assay to identify small molecule agonists of the estrogen related receptor (ERR) signaling pathway from Tox21 library (AID 1224849; calls by dose curve; also: nearly all actives have a fitted effect of over 15% in size); settings: ERR reporter cell line, ONE-Glo luciferase, 18 h; at 92.4 µM (top of the series) unless noted
In short: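 Quantitative HTS in agonist format: NTP ERR cell line, compounds transferred in DMSO after 6 h plating, 18 h incubation at 37 C, ONE-Glo luminescence endpoint.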

Row | Compound | Potency [1] | Potency [2] | Potency [3] | Potency [4] | Potency [5] | Potency [6] | Potency [7] | Potency [8] | Potency [9] | Potency [10] | Potency [11] | Potency [12] | Potency [13] | Potency [14] | Potency [15] | Potency [16] | Potency [17] | Potency [18] | Potency [19] | activity change, positive = activation [20]
1 | Cc1ccc(C(C)OC(=O)C2(C)CCC(C(=O)O)C2(C)C)cc1 (stereo not drawn) | inactive | inactive | inactive | inactive | inactive | inactive | inactive | inactive | inactive | inactive | inactive | inactive | inactive |  |  |  |  |  |  | 
2 | CC(=O)OC[C@H]1O[C@@H](n2ncc(=O)[nH]c2=O)[C@H](OC(C)=O)[C@@H]1OC(C)=O | inactive | inactive |  | inactive | inactive | inactive |  | inactive | inactive | inactive | inactive | inactive | inactive | inactive | inactive | inactive |  |  |  | 
3 | CC(=O)c1ccc2c(c1)N(CCCN1CCC(CCO)CC1)c1ccccc1S2 | 23.7 µM (active) | inactive | inactive | inactive |  |  |  | inactive | inactive | inactive | 21.3 µM (active) | inactive | inactive |  |  |  |  |  |  | 
4 | CCOC(=O)C(=O)CCc1ccccc1 | inactive | inactive |  | inactive |  | inactive | inactive | inactive | inactive | inactive | inactive | inactive | inactive | inactive | inactive | inactive |  |  |  | 
5 | OC[C@H]1O[C@@H](OCCc2ccc(O)cc2)[C@H](O)[C@@H](O)[C@@H]1O | inactive | inactive |  |  |  | inactive | inactive | inactive | inactive | inactive | inactive | inactive | inactive | inactive | inactive | inactive | inactive | inactive | inactive | 4.76% [at 42.5 µM]
6 | OCCNCc1ccccc1 | inactive | inactive |  | inactive |  |  |  | inactive | inactive | inactive | inactive | inactive | inactive | inactive | inactive | inactive |  |  |  | 
7 | CC(C)(C)Cl | inactive | inactive |  | inactive | inactive | inactive | inactive | inactive | inactive | inactive | inactive | inactive | inactive | inactive | inactive |  |  |  |  | 
8 | CCCCC(CC)COC(=O)COc1ccc(Cl)cc1Cl (stereo not drawn) | inactive |  | inactive | inactive | inactive | inactive | inactive | inactive | inactive | inactive | inactive | inactive | inactive | inactive |  |  |  |  |  | 
9 | CCOC(=O)C(F)(F)F | inactive |  | inactive | inactive | inactive | inactive | inactive | inactive | inactive | inactive | inactive | inactive | inactive |  | inactive | inactive |  |  |  | 
10 | Cc1oc2c(NC(=O)c3c(Cl)cccc3Cl)cccc2c1C(C)(C)O | 43.3 µM (active) |  | inactive |  |  |  | inactive | 17.4 µM (active) |  | inactive |  | inactive |  |  | 5.45 µM (active) | inactive |  | inactive | 30.6 µM (active) | -55.8%
11 | O=C(O)c1ccc(-n2nc(-c3ccccc3O)nc2-c2ccccc2O)cc1 | 23.7 µM (active) |  | inactive | inactive |  | inactive |  |  |  | inactive |  | inactive | inactive | inactive |  |  | 10.6 µM (active) | inactive | 21.1 µM (active) | -48.9% [at 42.5 µM]
12 | CC(=O)c1cccc([N+](=O)[O-])c1 | inactive |  | inactive | inactive |  | inactive | inactive | inactive | inactive | inactive | inactive | inactive | inactive |  | inactive | inactive |  |  |  | 
13 | Cc1ccc(N=Nc2c(O)c(C(=O)O)cc3ccccc23)c(S(=O)(=O)O)c1 | 21 µM (active) |  |  |  | inactive |  |  | inactive |  | inactive | inactive | inactive | inactive |  | inactive | inactive |  |  |  | 
14 | CCCCO | inactive |  | inactive | inactive | inactive |  | inactive | inactive | inactive | inactive | inactive | inactive | inactive | inactive |  |  |  |  |  | 
